# The whole screen tested about 310,000 compounds, of which about 14,000 (4.5%) showed an effect of 50% or more. Effects have a minus sign here. The entries come from a sample that favours strong results as a whole.
# Biological target: human ether-à-go-go-related gene (hERG) potassium channel (human, UniProt Q12809)
# Experiment: primary screen, population patch clamp on CHO cells stably expressing hERG; higher = less effect of the substance
# 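Also: peak tail current of the secondary pulse compared with the same well before compound.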
# human ether-à-go-go-related gene (hERG) potassium channel, sequence (Q12809 whole entry, looked up): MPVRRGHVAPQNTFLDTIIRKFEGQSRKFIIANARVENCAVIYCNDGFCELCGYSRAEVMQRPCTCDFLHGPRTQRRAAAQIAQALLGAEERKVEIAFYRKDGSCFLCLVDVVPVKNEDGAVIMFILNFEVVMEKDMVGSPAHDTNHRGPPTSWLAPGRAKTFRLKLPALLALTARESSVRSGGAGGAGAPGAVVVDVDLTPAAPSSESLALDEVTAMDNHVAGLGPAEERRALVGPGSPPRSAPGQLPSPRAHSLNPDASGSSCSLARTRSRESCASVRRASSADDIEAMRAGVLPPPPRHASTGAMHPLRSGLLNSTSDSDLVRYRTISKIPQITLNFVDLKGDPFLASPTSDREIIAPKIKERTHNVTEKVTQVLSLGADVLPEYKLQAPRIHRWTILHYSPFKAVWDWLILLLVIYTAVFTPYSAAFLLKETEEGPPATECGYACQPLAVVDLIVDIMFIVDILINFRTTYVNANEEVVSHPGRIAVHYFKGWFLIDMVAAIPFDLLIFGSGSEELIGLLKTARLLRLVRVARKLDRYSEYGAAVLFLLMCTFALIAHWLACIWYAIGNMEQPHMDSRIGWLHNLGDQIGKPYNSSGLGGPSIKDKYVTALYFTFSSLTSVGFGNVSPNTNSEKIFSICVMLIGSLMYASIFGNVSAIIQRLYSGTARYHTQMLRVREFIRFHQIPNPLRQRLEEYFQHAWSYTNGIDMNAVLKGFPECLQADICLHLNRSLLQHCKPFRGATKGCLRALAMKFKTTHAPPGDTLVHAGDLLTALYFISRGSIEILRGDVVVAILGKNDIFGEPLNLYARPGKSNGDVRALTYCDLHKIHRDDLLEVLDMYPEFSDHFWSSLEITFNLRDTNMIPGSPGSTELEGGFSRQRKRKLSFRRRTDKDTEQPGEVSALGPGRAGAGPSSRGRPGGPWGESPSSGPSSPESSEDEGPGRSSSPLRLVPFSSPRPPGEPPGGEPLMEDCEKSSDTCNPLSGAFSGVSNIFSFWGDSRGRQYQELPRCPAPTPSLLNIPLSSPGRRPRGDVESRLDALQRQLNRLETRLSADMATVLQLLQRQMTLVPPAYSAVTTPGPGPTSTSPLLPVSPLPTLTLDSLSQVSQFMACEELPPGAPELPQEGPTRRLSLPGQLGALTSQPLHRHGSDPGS
row,SMILES,"hERG current change (%, negative = inhibition) at 10uM [%]"
1,C/C(=N\OCC(=O)Nc1cc(C)cc(C)c1)c1ccc2c(c1)OCCO2,-13
2,CCn1c(O)c(/C=N/NC(=O)c2ccccc2)c(=O)n(CC)c1=S,13.6
3,Cc1cc(C)c(C)c(S(=O)(=O)N[C@@H](C)C(=O)OCc2cc(=O)n3cc(Br)ccc3n2)c1C,-47
4,COc1ccc(S(=O)(=O)N2CCN(CC(=O)Nc3cccc(F)c3)CC2)cc1,-54.1
5,Cc1ccc(C(=O)N2CCCC(C(=O)c3ccc(Oc4ccccc4)cc3)C2)cn1 (centres unmarked),-41
6,CCN(CC)CCCCCC(=O)Nc1ccccc1C(=O)Nc1ccccc1,-55.8
7,CCOc1ccc(S(=O)(=O)N2CCN(Cc3ccc4c(c3)OCO4)CC2)cc1Cl,-8.94
8,CCCCc1cc(=O)oc2c(CN(C)C)c(O)c(Cl)cc12,-1.34
9,Cc1cc(C)c2nc(SC3CCOC3=O)cc(C)c2c1 (centres unmarked),4.23
10,CCN(CC)CCCNC(=O)C1CCN(c2ncnc3c2sc2cccc(F)c23)CC1,-50.2
11,COc1ccc(NC(=S)NC(C)C(c2ccccc2)N2CCOCC2)cc1 (centres unmarked),7.52
12,COc1ccccc1Oc1coc2cc(OC(=O)N3CCOCC3)ccc2c1=O,-56.4
13,COc1ccc(CCN(C)CC(O)COc2c(C)ccc(C)c2C)cc1OC (centres unmarked),-76
14,Nc1nnnn1CC(=O)N/N=C/C=C/c1ccccc1,16.1
15,COc1ccc(N2CCN(c3nc4c(c(=O)n(C)c(=O)n4C)n3CCCc3ccccc3)CC2)cc1,13.4
16,O=C(CNC(=O)OCc1ccccc1)NCC(=O)Nc1ccc(Br)cc1C(=O)c1ccccc1,-56
17,COc1cc(C)c(CN2CCC(n3nccc3NC(=O)C3CC3)CC2)cc1C,-52.7
18,O=S(=O)(c1cccc(-c2nnc(-c3cccnc3)o2)c1)N1CCCCC1,-25
19,O=C(c1ccc(-c2ccc([N+](=O)[O-])cc2)o1)N1CCN(S(=O)(=O)c2cccs2)CC1,-27.3
20,COc1ccc(CCNC(=O)C2CC(c3cccc([N+](=O)[O-])c3)=NO2)cc1 (centres unmarked),-21.8
21,Cc1cc(N2CCOCC2)n2nc(C)c(-c3ccccc3)c2n1,9.17
22,CCCN1CCC(NC(=O)C2CCCCC2C(=O)O)CC1 (centres unmarked),-1.65

row,SMILES,"hERG current change (%, negative = inhibition) at 10uM [%]"
1,CC1CCCC(NC(=O)CCC(=O)c2ccc(F)cc2)C1C (centres unmarked),8.27
2,Cc1cc(C)cc(-n2cnc3cc(C(=O)O)ccc32)c1,2.82
3,O=C(O)c1ccc(N=Cc2c(O)[nH]c(=O)[nH]c2=O)cc1,8.59
4,CC(NC(=O)C1CCCN(S(=O)(=O)c2cccs2)C1)c1ccccc1 (centres unmarked),6.73
5,CCCCn1c(N)c(C(=O)OCCOC)c2nc3ccccc3nc21,-42.4
6,Cn1c(CN2CCCCC2)nc2cc(NC(=O)c3ccc(F)cc3)ccc21,-54.2
7,Cc1csc(NC(=O)c2cc3c(s2)-c2ccccc2OC3)n1,3.36
8,COCCn1c(SCc2cc(=O)n3cc(C)ccc3n2)nc2ccccc2c1=O,13.7
9,O=C1Nc2ccc(Br)cc2C1(O)Cc1ccncc1 (centres unmarked),-2.45
10,O=C(c1ccc([N+](=O)[O-])cc1)N1CCN=C1SCc1ccccc1,-72.2
11,COc1ccc(-c2nn(-c3ccccc3C)cc2CNC(C)c2cn(C)nc2C)cc1F (centres unmarked),-1.99
12,CCOc1ccccc1N(CC(=O)NC(C)(C)C)C(=O)CCC(=O)Nc1nccs1,-4.92
13,CC(=O)c1cn(-c2ccc(Cl)cc2)c(=O)n(Cc2ccc(Br)cc2)c1=O,-11.9
14,NNC(=O)c1ccc(COc2ccc([N+](=O)[O-])cc2)o1,-23.1
15,O=C(C1CCCN1S(=O)(=O)c1cccc2nsnc12)N1CCCCCC1 (centres unmarked),7.97
16,COC(=O)c1ccc(COC(=O)C(CCSC)NC(=O)COc2ccccc2)cc1 (centres unmarked),-9.2
17,CCOc1ccc2c(CC)cc(=O)oc2c1OCC,-18.9
18,COc1cc2c(cc1OC)-c1cc(OCCN3CCOCC3)nc(=O)n1CC2,-11.5
19,COc1ccc(COC(=O)C2CCN(S(=O)(=O)c3ccc(Cl)cc3)CC2)cc1,30
20,O=C(Cn1cnc2ccccc21)Nc1ccc(F)c(F)c1,8.41
21,COc1ccc(C(=O)Nc2nc(CC(=O)NCCc3ccccc3OC)cs2)cc1,-6.94
22,Cc1ccccc1N(C(=O)CNC(=O)c1ccco1)C(C(=O)NC1CCCCC1)c1cccnc1 (centres unmarked),14.3

row,SMILES,"hERG current change (%, negative = inhibition) at 10uM [%]"
1,COc1ccc(C(=O)Nc2ccc3c(c2)nc(CN2CCCC2)n3C)cc1,-44.4
2,Cc1cccc(C(=O)NC2CCN(CC(=O)NCc3ccccc3F)CC2)c1,-33.2
3,CN(CC(=O)O/N=C(\N)c1ccccn1)S(=O)(=O)c1ccccc1,-4.98
4,Cc1ccc(SCCNC(=S)Nc2cc(C)ccc2C)cc1,4.34
5,O=S(=O)(c1ccccc1)c1nc(-c2ccco2)oc1NCCCN1CCOCC1,-6.01
6,CCCCn1c(N)c(N(CC(C)C)C(=O)c2cc(C)oc2C)c(=O)[nH]c1=O,8.94
7,COc1ccc(-n2nc(C(=O)NCC(=O)N3CCN(c4ccccc4OC)CC3)c3ccccc3c2=O)cc1OC,-34.5
8,Cl.O=C(Nc1ccccc1)OCC(CN1CCCCC1)OC(=O)Nc1ccccc1 (centres unmarked),-60.1
9,O=C(c1ccccc1[N+](=O)[O-])N1CCN(Cc2ccc3c(c2)OCO3)CC1,-13.4
10,CCOC(=O)CNC(=O)c1sc2ncnc(N3CCc4ccccc4C3)c2c1C,-36.6
11,COc1ccc2cc3cc(C(=O)NCCC(C)C)oc3nc2c1,6.93
12,CN(C)CCCn1c(SCC(=O)N2CC(=O)Nc3ccccc32)nc2ccccc2c1=O,-17.6
13,O=C(O)c1ccccc1Sc1ncnc2sccc12,9.7
14,Cc1ccccc1NC(=O)NCCCN1CCN(C2CCCCC2)CC1,-9.26
15,COc1ccc(N=CC2=C(O)c3ccccc3C2=O)cc1,11.1
16,CCN(CC)CCCNC(=O)c1cn(CC)c2ccc(S(=O)(=O)N(C)C3CCCCC3)cc2c1=O,-75.7
17,COc1cc(C=O)ccc1OS(=O)(=O)c1ccccc1[N+](=O)[O-],4.1
18,COC(=O)C1CCN(C(=O)c2sc3nc(-c4ccc(F)cc4)cn3c2C)CC1,-59.5
19,Oc1ccc(CCc2n[nH]c(=S)n2-c2ccc(F)cc2)cc1,-22.2
20,CCOC(=O)c1ccc(Nc2cc(C)nc(C)c2C(=O)OCC)cc1.Cl,-62.6
21,Cc1c(NC(=O)COC(=O)C23CC4CC(CC(O)(C4)C2)C3)c(=O)n(-c2ccccc2)n1C,10.1
22,CCOC(=O)c1[nH]nc2c1C(=O)N(Cc1ccccc1)C2=O,6.13

row,SMILES,"hERG current change (%, negative = inhibition) at 10uM [%]"
1,O=C(NCc1ccco1)c1ccc2c(=O)n(CC3CCCO3)c(=S)[nH]c2c1 (centres unmarked),-1.68
2,CN(C)C=O.Cc1ccc(S(=O)(=O)N(C)C)cc1NC(=S)Nc1ccc2[nH]c(=O)[nH]c2c1,76.2
3,CN(C)C(CNC(=O)c1cc(S(=O)(=O)N(C)c2ccccc2)ccc1Cl)c1ccccc1 (centres unmarked),-39.6
4,COC(=O)c1ccccc1NC(=O)COc1ccc(S(=O)(=O)N2CCCC2)cc1C,8.37
5,Cc1cccc(N(CC(=O)NCCSCc2ccccc2)S(C)(=O)=O)c1C,-17.4
6,CCOc1ccc(OCCOC(=O)C2CCN(S(=O)(=O)c3ccc(C)c(C)c3)CC2)cc1,-22.4
7,COc1cccc(N2CCN(Cc3nc(N)nc(Nc4ccccc4)n3)CC2)c1,-68
8,COc1ccccc1NC(=S)N(Cc1ccco1)Cc1cc2cc(C)ccc2[nH]c1=O,3.67
9,NCCNc1ccc2nnnn2n1,38.7
10,CC(C)c1ccc(/C=C2\SC(=S)N(CCC(=O)N3CCCCC3CCO)C2=O)cc1 (centres unmarked),20.3
11,COc1c(Cl)cc(Cl)cc1C(=O)Nc1ccccc1N1CCN(C(C)=O)CC1,3.01
12,Cn1c(=O)c2ncn(CC(=O)Nc3nc(-c4ccc(Cl)cc4)cs3)c2n(C)c1=O,12.1
13,COc1ccc(-c2oc(=O)c3cc(OC)c(OC)cc3c2C(F)(F)F)cc1,23.7
14,COc1cccc(CN2CCN(Cc3ccc(C)o3)CC2CCO)c1 (centres unmarked),-21.2
15,Cc1ccc(S(=O)(=O)N2CCCCC2)cc1C(=O)N(C)CCOc1ccccc1,-48
16,COc1ccc(S(=O)(=O)Cc2ccc(C(=O)N3CCN(c4cc(Cl)ccc4C)CC3)o2)cc1,9.01
17,CCC(C)(C)NC(=O)C(c1cccc(OC)c1OC)N(CCC(C)C)C(=O)CCC(=O)Nc1cc(C)on1 (centres unmarked),11.6
18,O=C(COc1cccc(Br)c1)Nc1ccc(N2CCOCC2)cc1N1CCOCC1,-50.6
19,CCOc1cccc(CNc2ccc(O)cc2)c1OCc1ccc(Cl)cc1,10.3
20,COC(=O)c1ccccc1NC(=O)COC(=O)c1cccnc1,6.42
